Data: PubChem BioAssay (NCATS)
Where “and” joins values, the source holds several entries; their conditions need not be identical. Identical values can stand only once. Results filed as inconclusive are left out. Calls of active or inactive are those of the source. Unless noted, the call rests on the fitted dose curve; in most records, active means well fitted curve in the direction sought with a large enough effect; inconclusive means small, poorly fitted or top-dose-only effect, or another doubt; inactive means no such curve, though single readings can be large; an effect the other way counts as inactive or inconclusive.

How the values were obtained:
[1] = target: Calcium and integrin-binding protein 1 (Homo sapiens) (UniProt Q99828); experiment: Primary qHTS for Identification of Calcium Integrin Binding Protein 1 (CIB1) Competitor (AID 1508620);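 further: GST tagged CIB1 binding a fluorescein labelled alphaIIb integrin peptide tracer; top concentration of the series differs between compounds; on the % scale 0 is the no-effect control and ±100 the full control effect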
Summary of the method: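 Fluorescence polarization competition: CIB1-GST (1 uM final) preincubated with compound 15 min at room temperature, then FITC-labeled alphaIIb peptide (100 nM final) added for another 15 min. Polarization read at Ex 480/Em 540.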

[2] = A High-Content qHTS Against Drug Library for the Identification of Small Molecules that Inhibit DYT1 Early Onset Primary Dystonia-Associated Cell Pathology (AID 1645839; calls by dose curve; further: series mostly up to about 46 µM)
Summary of the method: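 Induced EGFP-delE TorsinA cells are imaged after 48 h of compound treatment. Punctate fusion-protein distribution gives the %pathology value, while nuclei counts flag toxicity. Wild-type EGFP-hTOR1A cells define the normal pattern.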

[3] = target: Cytochrome P450 2D6 (Homo sapiens) (UniProt P10635); experiment: Cytochrome P450 family 2 subfamily D member 6 (CYP2D6) small molecule antagonists: luciferase biochemical (cell-free) qHTS assay (AID 1645840; active means well fitted curve in the direction sought with a large enough effect in the repeat runs; an effect the other way counts as inactive or inconclusive; further: nearly all actives have a fitted effect of over 55% in size; further: potency means the concentration at half of the fitted maximal effect; on activity change, negative = inhibition: series mostly up to about 57 µM; on the % scale 0 is the no-effect control and ±100 the full control effect)
Summary of the method: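 P450-Glo CYP2D6 system: proluciferin substrate converted by enzyme to luciferin, read by luminescence proportional to activity. Enzyme-substrate mix with compound 10 min at room temperature, then NADPH regeneration 1 h before detection reagent.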

[4] = target: Cytochrome P450 2C9 (Homo sapiens) (UniProt P11712); experiment: Cytochrome P450 family 2 subfamily C member 9 (CYP2C9) small molecule antagonists: luciferase biochemical (cell-free) qHTS assay (AID 1645842; active means well fitted curve in the direction sought with a large enough effect in the repeat runs; an effect the other way counts as inactive or inconclusive; further: nearly all actives have a fitted effect of over 55% in size; further: potency means the concentration at half of the fitted maximal effect; on activity change, negative = inhibition: series mostly up to about 57 µM; on the % scale 0 is the no-effect control and ±100 the full control effect)
Summary of the method: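 P450-Glo CYP2C9 system: proluciferin substrate with enzyme in mix containing 0.4% BSA, 10 min at room temperature, then NADPH regeneration solution added and incubated 1 h at 37C. Detection reagent stopped reaction; luminescence read after 20 min as RLU.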

[5] = Primary qHTS for inhibitors of nuclear receptor binding SET domain protein 2 (NSD2) in an isogenic RCH-ACV NSD2 p.E1099K mutant (9B) (AID 1645876); further: nearly all actives have a fitted effect of over 70% in size; further: potency means the concentration at half of the fitted maximal effect
[6] = Primary qHTS for inhibitors of nuclear receptor binding SET domain protein 2 (NSD2) in an RCH-ACV wild type WT cells (2C) (AID 1645877); further: nearly all actives have a fitted effect of over 70% in size; further: potency means the concentration at half of the fitted maximal effect
[7] = Primary qHTS for small molecule stabilizers of the endoplasmic reticulum resident proteome: Secreted ER Calcium Modulated Protein (SERCaMP) assay (AID 1508630); further: on the % scale 0 is the no-effect control and ±100 the full control effect
Summary of the method: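 The SH-SY5Y reporter protocol was run at 3 concentrations up to 38.3 uM (primary) or 11 concentrations (follow-up): 16 h compound, 100 nM thapsigargin for 4 h, then extracellular luciferase luminescence.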

Chain of Calcium and integrin-binding protein 1 (Homo sapiens) (Q99828 whole entry, looked up): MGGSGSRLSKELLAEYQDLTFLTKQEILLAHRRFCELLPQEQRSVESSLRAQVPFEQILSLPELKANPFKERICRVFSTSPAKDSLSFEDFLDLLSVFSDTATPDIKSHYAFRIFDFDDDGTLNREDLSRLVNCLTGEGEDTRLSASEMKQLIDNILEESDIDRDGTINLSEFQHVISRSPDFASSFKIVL
Chain of Cytochrome P450 2D6 (Homo sapiens) (P10635 whole entry, looked up): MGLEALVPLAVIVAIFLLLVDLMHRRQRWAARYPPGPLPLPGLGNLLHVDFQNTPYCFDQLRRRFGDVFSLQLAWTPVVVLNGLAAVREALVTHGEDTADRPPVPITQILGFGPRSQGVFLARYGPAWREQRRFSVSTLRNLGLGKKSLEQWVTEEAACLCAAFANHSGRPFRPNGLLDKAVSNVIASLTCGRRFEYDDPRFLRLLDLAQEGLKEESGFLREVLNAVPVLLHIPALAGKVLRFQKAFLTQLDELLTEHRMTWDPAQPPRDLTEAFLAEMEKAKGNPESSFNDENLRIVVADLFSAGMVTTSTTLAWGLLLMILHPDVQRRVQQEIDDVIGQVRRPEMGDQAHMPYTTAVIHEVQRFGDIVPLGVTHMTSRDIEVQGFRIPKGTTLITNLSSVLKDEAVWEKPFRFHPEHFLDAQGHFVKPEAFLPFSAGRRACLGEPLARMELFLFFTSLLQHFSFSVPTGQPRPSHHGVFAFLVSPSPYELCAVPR
Chain of Cytochrome P450 2C9 (Homo sapiens) (P11712 whole entry, looked up): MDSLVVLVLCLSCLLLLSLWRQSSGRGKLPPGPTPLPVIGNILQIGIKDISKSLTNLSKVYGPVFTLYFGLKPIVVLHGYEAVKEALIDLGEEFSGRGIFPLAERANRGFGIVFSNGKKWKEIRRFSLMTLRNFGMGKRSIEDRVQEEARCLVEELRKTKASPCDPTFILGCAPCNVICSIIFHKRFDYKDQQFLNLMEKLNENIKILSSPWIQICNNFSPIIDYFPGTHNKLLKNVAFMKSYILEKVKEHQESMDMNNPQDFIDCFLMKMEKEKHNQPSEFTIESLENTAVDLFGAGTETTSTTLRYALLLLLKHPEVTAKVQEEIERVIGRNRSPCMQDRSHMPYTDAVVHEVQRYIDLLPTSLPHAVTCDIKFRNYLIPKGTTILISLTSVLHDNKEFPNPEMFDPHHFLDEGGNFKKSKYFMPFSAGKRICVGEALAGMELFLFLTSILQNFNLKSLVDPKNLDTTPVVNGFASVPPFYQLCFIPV

COc1ccc(/C(C)=C/C(=O)O)c(OC)c1
inactive: Potency [1] | Potency [2] | Potency [3] | Potency [4] | Potency [5] | Potency [6]

CC(=O)N[C@@H](CCC(N)=O)C(=O)O
inactive: Potency [1] | Potency [2] | Potency [4] | Potency [5] | Potency [6]

OC1(c2ccc(Cl)cc2)CCNCC1
active: Potency [3] 15.5 µM
inactive: Potency [1] | Potency [5] | Potency [6]

CCCOc1ccc2c(c1)CC[C@@H]1[C@@H]2CC[C@]2(C)C(OC)CC[C@@H]12 (some centres not stated)
active: Potency [3] 15.5 µM | Potency [4] 19.5 µM
inactive: Potency [1] | Potency [2] | Potency [5] | Potency [6]

CCCCCCCC(=O)[O-].CCCCCCCC(=O)[O-].[Zn+2]
inactive: Potency [7] | Potency [2] | Potency [5] | Potency [6]

CC(=O)CC/C=C(\C)CC/C=C(\C)CC/C=C(\C)CCC=C(C)C
inactive: Potency [1] | Potency [2] | Potency [3]

CO/N=C(/C(=O)N[C@@H]1C(=O)N2C(C(=O)[O-])=C(C[n+]3ccn4ncccc43)CS[C@H]12)c1nsc(N)n1
inactive: Potency [2] | Potency [3] | Potency [4]

CCCCCCCCCCCCCCCC[n+]1ccccc1
inactive: Potency [7]
active: Potency [5] 0.376 µM | Potency [6] 0.335 µM

CCN(CC)CCN
inactive: Potency [1] | Potency [2] | Potency [3] | Potency [4] | Potency [5] | Potency [6]

C#Cc1ccc(-c2ccccc2F)cc1
inactive: Potency [1] | Potency [2] | Potency [5] | Potency [6]
active: Potency [3] 15.1 µM | Potency [4] 12 µM

CN1Cc2cc(C(=O)N3CCC(C4CCNCC4)CC3)ccc2NC(CC(=O)O)C1=O (configuration not stated)
inactive: Potency [1] | Potency [2] | Potency [3] | Potency [4] | Potency [5] | Potency [6]

Oc1cccc2[nH]ccc12
active: Potency [3] 15.5 µM
inactive: Potency [1]

CC1(C)O[C@@H]2C[C@H]3[C@@H]4CCC5=CC(=O)C=C[C@]5(C)[C@@]4(F)[C@@H](O)C[C@]3(C)[C@]2(C(=O)CO)O1
inactive: Potency [1] | Potency [2] | Potency [4]
active: Potency [6] 59.6 nM and 13.2 nM

Nc1ccc2c(c1)CN1C(=O)c3ccccc3C1=N2
inactive: Potency [1] | Potency [7]
active: Potency [3] 1.69 µM | Potency [4] 4.25 µM | Potency [5] 7.31 µM | Potency [6] 8.2 µM

Oc1ccc(CCNCCCCCCNCCc2ccccc2)cc1O
inactive: Potency [1] | Potency [4]
active: Potency [3] 24.5 µM | Potency [6] 16.8 µM

NC(=O)C1(N2CCCCC2)CCN(CCCN2c3ccccc3CCc3ccc(Cl)cc32)CC1
active: Potency [3] 2.45 µM | Potency [5] 9.44 µM | Potency [6] 8.41 µM
inactive: Potency [1] | Potency [7]

Oc1ccccc1
inactive: Potency [2] | Potency [5] | Potency [6]

CCCC(CCC)(C(=O)OCC)C(=O)OCC
inactive: Potency [1] | Potency [2] | Potency [3] | Potency [4] | Potency [5] | Potency [6]

CCN1C(=O)c2ccccc2C1Nc1ccc(OCCN2CCCCC2)cc1 (configuration not stated)
inactive: Potency [1] | Potency [4] | Potency [5] | Potency [6]

NCC[C@H](O)C(=O)N[C@@H]1C[C@H](N)[C@@H](O[C@H]2O[C@H](CN)[C@@H](O)[C@H](O)[C@@H]2O)[C@H](O)[C@@H]1O[C@H]1O[C@H](CO)[C@@H](O)[C@H](N)[C@@H]1O
inactive: activity change, negative = inhibition [1] 3.05% [at 1.07 µM] | % pathology change, negative = correction [2] -0.271% [at 0.369 µM] | activity change, negative = inhibition [4] 1.19% [at 0.91 µM] | activity change, negative = viability loss [5] 7.89% [at 0.588 µM] | activity change, negative = cell killing [6] -24.5% [at 0.588 µM]

CCCCOCCOC(=O)c1cccnc1
inactive: Potency [1] | Potency [2] | Potency [5] | Potency [6]

CC(COc1ccccc1)NN (configuration not stated)
active: Potency [3] 16.9 µM | Potency [4] 23.9 µM
inactive: Potency [1] | Potency [2] | Potency [5] | Potency [6]

CC(NCCC(c1ccccc1)c1ccccc1)c1ccccc1 (configuration not stated)
active: Potency [3] 0.0871 µM | Potency [4] 13.8 µM | Potency [5] 18.8 µM | Potency [6] 18.8 µM
inactive: Potency [1] | Potency [7]

COc1ccc(-n2nc(CCC(=O)N(C)O)cc2-c2ccc(Cl)cc2)cc1
inactive: Potency [1]
active: Potency [3] 4.9 µM | Potency [4] 2.75 µM | Potency [5] 8.41 µM | Potency [6] 7.5 µM

Cc1ncc([N+](=O)[O-])n1C
inactive: Potency [1] | Potency [3] | Potency [4] | Potency [5] | Potency [6]
